Calls of active or inactive are those of the source. Unless noted, how the calls were made is not given here.

The subject of assay [1] is Wnt5a (protein binding on small-molecule microarray). As to the kind of experiment: small molecules binding Wnt5a protein – biophysical, small-molecule microarray, 635/667 nm fluorescence, primary screen (AID 1142).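 Further: fluorescence read at 667 nm with signal to noise per printed feature.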 The settings on record: 635 nm fluorescence, higher = more signal.
Assay [2] in a line: ATP-based viability of Huh7 replicon cells – cell-based, CellTiter-Glo luminescence, basal, 48 h, cytotoxicity control for HCV replication inhibitor project, primary screen (AID 1143).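 Further: Huh7 hepatoma cells carrying a hepatitis C replication reporter with no stimulus; test concentration not given here.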 Particulars: Huh7 HCV replicon, CellTiter-Glo luminescence, 48 h, higher = more signal, called active from +8 up or from −8 down unless noted. (A replicon is a self-replicating genome or part of one, used to study replication in cells.)

A short description of assay [3]: Pseudomonas biofilm growth suppression – PAO1 strain, BacTiter-Glo luminescence, LB-PBS, primary screen (AID 1144). Particulars: P. aeruginosa PAO1 biofilm, 12 h, higher = more signal.
A short description of assay [4]: basal CRE-LacZ reporter activity in PC12 – cell-based, unstimulated, primary screen (AID 1145). The settings on record: no forskolin, luminescence, 4.5 h; higher = more signal, called active from +8 up or from −8 down unless noted.
The nature of assay [5]: forskolin-driven CRE-LacZ activity in PC12 – cell-based, CRE-LacZ reporter, forskolin-stimulated, primary screen (AID 1146).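 Further: PC12 cells with 6xCRE LacZ reporter stimulated by forskolin 10 µM; beta-galactosidase reporter signal reflecting CREB driven transcription.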 The settings on record: luminescence, 4.5 h; higher = more signal, called active from +8 up or from −8 down unless noted.
Assay [6] deals with Streptavidin (Streptomyces avidinii) (UniProt P22629). Nature of the assay: compounds binding control protein streptavidin – biophysical, small-molecule microarray, 635/667 nm fluorescence, artefact control for SMM compound annotation, primary screen (AID 1147).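 Further: signal reflects streptavidin binding to arrayed compounds as a control protein.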 The settings on record: higher = more signal.
Chain of Streptavidin (Streptomyces avidinii) (P22629 whole entry, looked up): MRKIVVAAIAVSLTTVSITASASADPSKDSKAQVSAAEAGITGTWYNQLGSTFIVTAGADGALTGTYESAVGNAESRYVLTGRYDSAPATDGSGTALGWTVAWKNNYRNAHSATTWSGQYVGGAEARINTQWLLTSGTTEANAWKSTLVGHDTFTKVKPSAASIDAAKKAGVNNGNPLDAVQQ
Assay [7] is described as follows: probe aInhba binding on compound microarray – biochemical, small-molecule microarray, 635/667 nm fluorescence, primary screen (AID 1148).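 Further: score merges 667nm spot fluorescence with signal-to-noise for antibody binding to printed compounds.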 The settings on record: higher = more signal; small-molecule microarray, probe aInhba, fluorescence unless noted.
In assay [8] the target is Torsin-1A (Homo sapiens) (UniProt O14656). As to the kind of experiment: TOR1A wild-type binding on microarray – cell lysate, small-molecule microarray, lysate, 635/667 nm, primary screen (AID 1149). Particulars: COS7 hTOR1A-WT lysate, 635 nm fluorescence, higher = more signal.
Chain of Torsin-1A (Homo sapiens) (O14656 whole entry, looked up): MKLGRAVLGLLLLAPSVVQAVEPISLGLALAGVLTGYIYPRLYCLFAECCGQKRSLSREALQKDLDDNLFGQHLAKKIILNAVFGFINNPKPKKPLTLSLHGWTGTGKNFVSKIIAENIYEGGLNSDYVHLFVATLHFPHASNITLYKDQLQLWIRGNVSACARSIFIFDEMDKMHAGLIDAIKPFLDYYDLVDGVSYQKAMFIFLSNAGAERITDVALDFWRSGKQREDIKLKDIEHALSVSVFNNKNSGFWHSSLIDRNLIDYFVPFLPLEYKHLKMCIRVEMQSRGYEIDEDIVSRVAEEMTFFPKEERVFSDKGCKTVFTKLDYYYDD
The target is the same in assay [9]. Nature of the assay: torsin A mutant lysate binding on microarrays – cell lysate, small-molecule microarray, COS7 lysate, 635/667 nm fluorescence, primary screen (AID 1150).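 Further: score pools 667 nm emission and signal to noise measuring lysate protein binding.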 The settings on record: COS7 hTOR1A mutant lysate, 635 nm fluorescence, higher = more signal.
The subject of assay [10] is Sonic hedgehog protein (Shh). Nature of the assay: Sonic hedgehog microarray binding compounds – biochemical, small-molecule microarray, 635/667 nm fluorescence, primary screen (AID 1151).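 Further: Shh protein binding to compounds spotted on small-molecule microarray slides; score combines spot fluorescence intensity with signal-to-noise across triplicate slides.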 Particulars: 635 nm fluorescence, higher = more signal.
Assay [11] can be described thus: optical density shifts of acrAB sulA E. coli – strain DRC41, OD650, 48 h, E. coli filamentation inducer project, primary screen (AID 1152).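 Further: E. coli MC1000 strain DRC41 lacking acrAB efflux pump and sulA.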 Particulars: higher = more signal, called active from +8 up or from −8 down unless noted.
A short description of assay [12]: probe aLefty1 binding on compound microarray – biochemical, small-molecule microarray, 635/667 nm fluorescence, primary screen (AID 1153).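 Further: score merges spot fluorescence with signal-to-noise ratio from the scanned slide images.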 Particulars: higher = more signal; small-molecule microarray, probe aLefty1, fluorescence unless noted.
The nature of assay [13]: plasmodial surface anion channel blockers, osmotic lysis – cell-based, P. falciparum Indochina, OD700, 1 h, primary screen (AID 1154). The settings on record: P. falciparum Indochina infected RBC osmotic lysis; higher = more signal, called active from +8 up or from −8 down unless noted.
Assay [14] is described as follows: plasmodial surface anion channel blockers, osmotic lysis – cell-based, P. falciparum Indochina, OD700, 2 h, primary screen (AID 1155).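 Further: lysis reports solute entry through the parasite surface anion channel PSAC.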 The settings on record: P. falciparum Indochina infected erythrocytes; higher = more signal, called active from +8 up or from −8 down unless noted.
A short description of assay [15]: changes in parasitized red cell lysis, either direction – P. falciparum Indochina, OD700, 3 h, PSAC antagonist project, primary screen (AID 1156). Particulars: P. falciparum-infected erythrocytes, osmotic lysis; higher = more signal, called active from +8 up or from −8 down unless noted.
A short description of assay [16]: plasmodial surface anion channel blockers, osmotic lysis – cell-based, P. falciparum Indochina, OD700, 18 h, primary screen (AID 1157). The settings on record: P. falciparum Indochina infected erythrocytes, osmotic lysis OD700, 18 h; higher = more signal, called active from +8 up or from −8 down unless noted.
The nature of assay [17]: S6 kinase pathway phospho-S6 level changes – cell-based, A549, cytoblot, luminescence, serum-stimulated, primary screen (AID 1158).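 Further: serum-stimulated A549 lung adenocarcinoma cells; signal is phosphorylated S6 detected by cytoblot immunostaining with HRP secondary.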 Particulars: 5 h, higher = more signal.
Assay [18] addresses NADPH oxidase 2 (Homo sapiens) (UniProt P04839). As to the kind of experiment: compounds shifting NOX2 Amplex Red fluorescence – cell-based, HEK293-NOX2, PMA-stimulated, NOX inhibitor project, primary screen (AID 1159). Further: test concentration not given here. The settings on record: 45 min; higher = more signal, called active from +8 up or from −8 down unless noted.
For assay [19], the target named is NADPH oxidase 4 (Homo sapiens) (UniProt Q9NPH5). As to the kind of experiment: compounds shifting NOX4 Amplex Red fluorescence – cell-based, HEK293-NOX4, tetracycline-induced, NOX inhibitor project, primary screen (AID 1160). Particulars: HEK293-NOX4, Amplex Red H2O2 fluorescence, 45 min; higher = more signal, called active from +8 up or from −8 down unless noted.
Chain of NADPH oxidase 4 (Homo sapiens) (Q9NPH5 whole entry, looked up): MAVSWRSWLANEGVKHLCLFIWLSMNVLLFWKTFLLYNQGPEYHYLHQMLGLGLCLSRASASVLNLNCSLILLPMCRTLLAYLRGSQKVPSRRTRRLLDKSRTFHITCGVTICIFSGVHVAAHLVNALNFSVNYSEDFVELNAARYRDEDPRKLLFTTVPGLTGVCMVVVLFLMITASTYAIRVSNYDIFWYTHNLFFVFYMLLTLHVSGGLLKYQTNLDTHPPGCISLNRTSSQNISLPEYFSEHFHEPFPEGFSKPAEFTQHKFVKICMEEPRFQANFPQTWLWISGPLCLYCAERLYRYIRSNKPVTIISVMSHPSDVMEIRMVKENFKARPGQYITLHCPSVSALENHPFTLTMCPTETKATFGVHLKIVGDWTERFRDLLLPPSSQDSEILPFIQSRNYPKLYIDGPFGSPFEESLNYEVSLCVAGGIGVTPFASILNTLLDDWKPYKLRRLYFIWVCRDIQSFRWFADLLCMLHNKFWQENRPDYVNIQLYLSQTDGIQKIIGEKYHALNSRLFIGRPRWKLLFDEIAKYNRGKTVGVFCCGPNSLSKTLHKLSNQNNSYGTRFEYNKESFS

In assay [20] the target is NADPH oxidase 5 (Homo sapiens) (UniProt Q96PH1). As to the kind of experiment: compounds shifting NOX5 Amplex Red fluorescence – cell-based, HEK293-NOX5, NOX inhibitor project, primary screen (AID 1161). Particulars: HEK293-NOX5, ionomycin, 45 min, higher = more signal.
Chain of NADPH oxidase 5 (Homo sapiens) (Q96PH1 whole entry, looked up): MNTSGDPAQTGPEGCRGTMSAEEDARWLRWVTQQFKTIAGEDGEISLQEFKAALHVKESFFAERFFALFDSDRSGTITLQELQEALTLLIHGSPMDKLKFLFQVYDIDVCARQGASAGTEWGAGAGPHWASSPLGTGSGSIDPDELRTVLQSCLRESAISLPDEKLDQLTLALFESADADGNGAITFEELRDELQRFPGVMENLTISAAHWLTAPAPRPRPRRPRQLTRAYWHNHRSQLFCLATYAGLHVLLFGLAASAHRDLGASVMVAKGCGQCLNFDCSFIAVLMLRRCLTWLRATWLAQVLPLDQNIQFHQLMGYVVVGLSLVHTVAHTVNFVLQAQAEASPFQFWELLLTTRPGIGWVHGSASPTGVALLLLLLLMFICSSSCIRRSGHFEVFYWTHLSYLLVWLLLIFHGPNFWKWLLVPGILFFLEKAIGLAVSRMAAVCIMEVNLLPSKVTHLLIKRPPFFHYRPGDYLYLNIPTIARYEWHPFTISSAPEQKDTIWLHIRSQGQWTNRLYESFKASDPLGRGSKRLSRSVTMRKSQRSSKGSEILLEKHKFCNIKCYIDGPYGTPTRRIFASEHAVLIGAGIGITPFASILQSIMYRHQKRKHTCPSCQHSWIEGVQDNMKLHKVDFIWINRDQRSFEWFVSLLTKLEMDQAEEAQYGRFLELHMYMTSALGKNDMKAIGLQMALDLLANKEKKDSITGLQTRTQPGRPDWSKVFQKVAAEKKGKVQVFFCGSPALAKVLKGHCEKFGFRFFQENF

Chain of NADPH oxidase 2 (Homo sapiens) (P04839 whole entry, looked up): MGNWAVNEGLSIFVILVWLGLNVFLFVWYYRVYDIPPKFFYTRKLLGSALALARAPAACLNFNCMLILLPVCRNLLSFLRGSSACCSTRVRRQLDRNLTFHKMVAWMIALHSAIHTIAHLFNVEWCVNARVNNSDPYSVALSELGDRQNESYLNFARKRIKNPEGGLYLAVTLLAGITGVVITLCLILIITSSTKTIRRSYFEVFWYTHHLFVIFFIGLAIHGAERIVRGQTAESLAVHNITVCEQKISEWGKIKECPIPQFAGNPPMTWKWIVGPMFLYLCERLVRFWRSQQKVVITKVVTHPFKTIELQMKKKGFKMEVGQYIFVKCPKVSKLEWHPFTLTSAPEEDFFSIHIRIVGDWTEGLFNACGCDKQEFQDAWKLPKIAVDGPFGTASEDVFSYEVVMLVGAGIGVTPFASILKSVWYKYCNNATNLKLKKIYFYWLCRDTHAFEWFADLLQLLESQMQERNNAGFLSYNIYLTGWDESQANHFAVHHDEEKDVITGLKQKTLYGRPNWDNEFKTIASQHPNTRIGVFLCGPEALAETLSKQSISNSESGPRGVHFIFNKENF

Turning to `COC(=O)[C@H]1[C@H](c2ccccc2)C(=O)[C@]2(O)c3ccccc3O[C@@]12c1ccccc1`, the composite z-score in [1] is 0.129; in [6], 0.287; in assay [7], -0.101; in assay [8], 0.202; in [9] it was 0.163; in [10] it was 0.615. Besides, the composite z-score in [12] is -0.0523. Further, the z-score in assay [2] is -0.962 (inactive); in assay [3], -1.45 (inactive); in assay [4], -0.161 (inactive); in [5] it was -0.474 (inactive); in [11], -0.474 (inactive); in assay [13], -0.446 (inactive). The z-score in assay [14] is -0.657 (inactive); in [15] it was 0.126 (inactive); in [16], -0.564 (inactive); in assay [17] it was 1.55; in [18] it was -0.181 (inactive); in assay [19], -1.55 (inactive). Further, in assay [20], the z-score is -0.324.

`c1ccc(-c2cc3c(nc2-c2ccccc2)CCNC3)cc1`: the composite z-score in [1] is -0.2; in assay [6], 0.0291; in assay [7], 0.0228; in assay [8], 0.175; in [9] it was -0.256; in assay [10], -0.193. For the same molecule, the composite z-score in assay [12] was -0.101. The z-score in [2] was -0.207 (inactive); in [3], 0.346 (inactive); in assay [4], 0.291 (inactive); in [5], -0.815 (inactive); in assay [11], -0.539 (inactive); in [13], 1.39 (inactive). Also, the z-score in [14] was 0.179 (inactive); in [15] it was 0.484 (inactive); in assay [16], 0.248 (inactive); in assay [17] it was -0.597; in assay [18] it was 1.18 (inactive); in assay [19], 0.286 (inactive). The z-score in assay [20] was -0.433.

Take `CCCC[C@@H]1C[C@H]1[C@@H](NP(=O)(c1ccccc1)c1ccccc1)c1ccc(Cl)cc1`: the composite z-score in [1] was 0.0234; in [6], 0.239; in assay [7], 0.157; in assay [8], -1.53; in assay [9] it was -0.202; in assay [10] it was -1.29. In assay [12], this molecule displayed a composite z-score of 0.337. Further, the z-score in assay [2] was -0.971 (inactive); in assay [3] it was -0.451 (inactive); in [4] it was -0.379 (inactive); in assay [5], -0.273 (inactive); in assay [11], -1.26 (inactive); in [13] it was 7.22 (inactive). Further, the z-score in assay [14] is 1.78 (inactive); in assay [15], 0.394 (inactive); in assay [16] it was 0.788 (inactive); in assay [17], -0.554; in assay [18], -1.87 (inactive); in assay [19], -1.56 (inactive). In addition, the z-score in [20] is 0.453.

As for `CCOC(=O)[C@H]1CC=C2C(=O)Oc3ccccc3[C@@H]21`, the composite z-score in [1] is -0.652; in [6], -0.521; in assay [7], -0.0405; in assay [8], -2.41; in [9], -1.59; in assay [10] it was -0.528. Moreover, the composite z-score in assay [12] is -0.106. For the same molecule, the z-score in [2] was -1.22 (inactive); in assay [3] it was -0.473 (inactive); in assay [4] it was -0.228 (inactive); in assay [5], 1.7 (inactive); in assay [11] it was -0.59 (inactive); in assay [13] it was 1.27 (inactive). The z-score is 0.804 (inactive) in assay [14]; 0.458 (inactive) in assay [15]; 0.708 (inactive) in assay [16]; -0.395 in [17]; 0.00603 (inactive) in [18]; -0.285 (inactive) in assay [19]. In addition, in assay [20], the z-score is -0.275.

`CCCc1cc2c(n1Cc1ccc(C)cc1)C(C)C1CN(C(=O)c3ccccc3)C(C)(C(=O)OC)C21` (stereo not given): the composite z-score is 0.667 in assay [1]; 1.23 in assay [6]; 0.643 in [7]; 0.55 in [8]; 1.06 in assay [9]; -0.2 in assay [10]. Further, the composite z-score in [12] was found to be 1.33. For the same molecule, the z-score was -2.69 (inactive) in [2]; 0.426 (inactive) in assay [3]; 1.53 (inactive) in [4]; 1.57 (inactive) in assay [5]; -0.692 (inactive) in [11]; 1.5 (inactive) in assay [13]. Besides, the z-score in [14] is -0.732 (inactive); in assay [15], 0.454 (inactive); in assay [16], -1.81 (inactive); in [17], 1.39; in assay [18], -0.714 (inactive); in assay [19] it was -0.757 (inactive). In assay [20], the z-score was -3.63.

Values taken from PubChem BioAssay.
